Assay results from PubChem BioAssay AID1851 (National Center for Advancing Translational Sciences (NCATS), 2009).
Among all 16,000 compounds or so, about 4,000 (25%) were called active. About 26% were inconclusive and are not listed. The call rests on the fitted dose curve; in most records, active means well fitted curve in the direction sought with a large enough effect; inconclusive means small, poorly fitted or top-dose-only effect, or effect the other way; inactive means no such curve, though single readings can be large or run the other way. Only a sample is shown.

target: Cytochrome P450 2C9 (Homo sapiens) (UniProt P11712); assay: Cytochrome panel assay with activity outcomes; details: recombinant CYP, pro-luciferin dealkylation, luminescence, p450-cyp2c9; series mostly up to 57.1 µM; activity, negative = inhibition: at the top concentration
Sequence (P11712 whole entry, looked up): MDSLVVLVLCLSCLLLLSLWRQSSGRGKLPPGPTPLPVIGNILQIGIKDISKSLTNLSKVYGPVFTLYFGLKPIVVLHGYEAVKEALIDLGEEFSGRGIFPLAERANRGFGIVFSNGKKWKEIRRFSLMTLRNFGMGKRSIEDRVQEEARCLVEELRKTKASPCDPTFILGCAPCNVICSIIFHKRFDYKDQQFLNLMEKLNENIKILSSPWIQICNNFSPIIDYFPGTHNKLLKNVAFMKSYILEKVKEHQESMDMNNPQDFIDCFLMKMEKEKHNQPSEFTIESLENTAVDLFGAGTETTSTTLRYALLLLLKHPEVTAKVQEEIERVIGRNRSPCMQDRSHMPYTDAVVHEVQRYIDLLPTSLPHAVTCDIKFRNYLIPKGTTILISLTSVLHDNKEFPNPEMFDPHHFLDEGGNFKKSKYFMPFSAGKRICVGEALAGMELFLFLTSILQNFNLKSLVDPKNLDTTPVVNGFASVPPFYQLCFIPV
On the % scale 0 is the no-effect control and ±100 the full control effect.

| SMILES | activity, negative = inhibition | AC50 |
| --- | --- | --- |
| Cn1cnc([N+](=O)[O-])c1Sc1nc(N)nc2c1ncn2[C@H]1C[C@H](O)[C@@H](CO)O1 | -1.03% [at 11.4 µM] (inactive) |  |
| CSC(N)=NCCC[C@@H](N)C(=O)O | -9.74% (inactive) |  |
| COc1ccc(-c2ccc(=O)n(CC(=O)Nc3nnc(C(C)C)s3)n2)cc1OC |  | 14.1 µM (active) |
| Cc1ccc([N+](=O)[O-])cc1NC(=S)NC(=O)C(C)(C)C |  | 0.708 µM (active) |
| Cc1cccc(NS(=O)(=O)c2c(C)n[nH]c2C)c1 |  | 17.8 µM (active) |
| CCOC(=O)N1CCC(NC(=O)c2cc(S(=O)(=O)N3CCCC3)cn2C)CC1 |  | 7.08 µM (active) |
| COc1ccc(-n2ccnc2SCC(=O)Nc2ccccc2)cc1 |  | 5.01 µM (active) |
| CCN(CC)S(=O)(=O)c1cc(C(=O)Nc2ccccc2C(=O)O)ccc1OC |  | 2.24 µM (active) |
| CN(C)C(=O)c1ccc(-c2ccc3ncnc(N4CCNCC4)c3c2)cc1 | 6.81% [at 2.29 µM] (inactive) |  |
| O=C(NCCc1ccccc1)C(=O)NCC1(c2ccccc2)CCCC1 | -15.3% (inactive) |  |
| CN(Cc1ccco1)c1ncncc1-c1cccc(C#N)c1 | 2.42% [at 2.29 µM] (inactive) |  |
| O=c1c(-c2ccc(F)c(F)c2)nc2cncnc2n1Cc1ccccc1Cl |  | 5.01 µM (active) |
| O=C(O)CCC(=O)c1ccc2ccc3cccc4ccc1c2c34 | 4.8% [at 11.4 µM] (inactive) |  |
| Cc1noc(C)c1C(=O)N1CCC[C@@]2(CCN(Cc3nccs3)C2)C1 | -1.28% (inactive) |  |
| Cc1nn2c(C)nc3sc4c(c3c2nc1=O)CC(C)(C)OC4 | -21% (inactive) |  |
| COc1ccc(CNC(=O)C2CC(c3ccc(OC)cc3)=NO2)cc1 (centres undefined) | 16.9% (inactive) |  |
| COc1cc(C)ccc1OCCOc1cc(C)ccc1Cl |  | 0.794 µM (active) |
| O=C(O)[C@@H]1CCCN1Cc1ccc2c(c1)OCO2 | -5.38% [at 11.4 µM] (inactive) |  |
| CCN(CC)CCOC(=O)c1c(C)n(C)c2ccc(OC)cc12 | 5.37% (inactive) |  |
| O=C(N/N=C/c1ccc([N+](=O)[O-])o1)c1cc(-c2ccncc2)nc2ccccc12 |  | 0.891 µM (active) |
| CC(=O)Nc1ccc2c(c1)OCCO2 | -11.3% (inactive) |  |
| O=C(O)CN1CCN(Cc2ccc(F)cc2Cl)C1=O |  | 0.316 µM (active) |
| COc1ccccc1-c1nc(N2CCOCC2)c2ccccc2n1 | 8.77% [at 2.29 µM] (inactive) |  |
| O=C1N=C2SCCN2/C1=C\c1c(Cl)cccc1Cl |  | 15.8 µM (active) |
| CCN(CC)C(=O)N1CCN(C)CC1 | 14.3% [at 25.6 µM] (inactive) |  |

| SMILES | activity, negative = inhibition | AC50 |
| --- | --- | --- |
| CC(=O)N(/N=C1\Sc2ccccc2C1=O)c1ccccc1 | -1.76% (inactive) |  |
| COc1ccccc1CN1CCCC2(CCNCC2)C1 | -6.14% (inactive) |  |
| O=S(=O)(c1ccccc1)N1CCC2(CCCN(c3ccccn3)C2)CC1 |  | 1 µM (active) |
| CN(C)Cc1ccccc1-c1nccc(NC2CC2)n1 | 5.88% [at 2.29 µM] (inactive) |  |
| C[n+]1ccc(/C=C/c2ccc(Br)cc2)cc1 | -1.18% (inactive) |  |
| CN(C)CCCN1c2ccccc2C(C)(C)c2ccccc21 | -4.58% [at 11.4 µM] (inactive) |  |
| COc1ncc2nc(-c3cccs3)c(=O)n(-c3ccccc3)c2n1 | -3.19% (inactive) |  |
| CCOC(=O)c1c(NC(=O)CSc2nnnn2C)sc(C)c1C |  | 22.4 µM (active) |
| N[C@H](C(=O)O)[C@H](OCc1ccccc1)C(=O)O |  | 10 µM (active) |
| O=c1c(-c2cc(F)cc(F)c2)nc2cncnc2n1Cc1ccccc1Cl |  | 3.98 µM (active) |
| C[C@@]12CCC(=O)C=C1CC[C@@H]1[C@@H]2[C@H](O)C[C@]2(C)[C@@H]1CC[C@]2(O)C(=O)CO | -1.37% [at 25.6 µM] (inactive) |  |
| Cc1nc2ncnn2c(C)c1CCC(=O)N1CCN(C(=O)c2ccco2)CC1 | -6.62% (inactive) |  |
| Cc1ccc(-n2ccc(=O)c(-c3ccnc(SCc4cccc(Cl)c4)n3)n2)cc1 |  | 3.16 µM (active) |
| CN(C)C(=O)c1ccc(-c2ccc3ncnc(NCCN4CCOCC4)c3c2)cc1 | 1.81% [at 2.29 µM] (inactive) |  |
| Cc1cc([C@](C)(N)C(=O)O)ccc1P(=O)(O)O | -9.49% (inactive) |  |
| Cc1cc(C(=O)C(=O)NC(C)C)c(C)n1-c1ccc([N+](=O)[O-])cc1 | -6.96% (inactive) |  |
| O=C(c1cccc(F)c1)N1CCC2(CC1)CN(c1ccncc1)C2 |  | 5.01 µM (active) |
| COc1cccc(-c2ccc3ncnc(N4CCN(C)CC4)c3c2)c1 | -5.64% [at 2.29 µM] (inactive) |  |
| Cc1cccc2cc(CN(Cc3ccccc3)C(=O)c3cccc(F)c3)c(Cl)nc12 |  | 2.24 µM (active) |
| CNCC[C@H](Oc1ccccc1C)c1ccccc1 | -19.6% (inactive) |  |
| COCCNc1ncnc2ccc(-c3ccccc3CN(C)C)cc12 | 25.7% [at 2.29 µM] (inactive) |  |
| Cc1cc(CNC(=O)[C@H]2C[C@@H]2[C@H](NP(=O)(c2ccccc2)c2ccccc2)c2ccccc2)nn1C | -22.9% (inactive) |  |
| CCNc1ncc2nc(-c3cc(F)cc(F)c3)c(=O)n(C[C@H]3CCCO3)c2n1 | 5.57% (inactive) |  |
| O=C1[C@@H]2[C@@H](C(=O)N1c1ccc(OCc3ccccc3)cc1)[C@@H]1c3ccccc3[C@@H]2[n+]2ccccc21 | 0.978% [at 11.4 µM] (inactive) |  |
